Screens as filed in PubChem BioAssay.
HCMV UL50-53 inh: disrupts HCMV UL50-UL53 complex binding; HTRF UL50-UL53 interaction, normalized percent inhibition; inhibition, % (no concentration beside the values); 0.15% of 190,000 active; AID 1918969; in the data active = inhibition above about 27%, passing the limit was not always enough
S aureus helic: S. aureus DNA helicase inhibition; purified S. aureus helicase, fluorescence unwinding assay; inhibition, % (no concentration beside the values); 0.05% of 120,000 active; in the data active = inhibition above about 25%, passing the limit was not always enough;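 note: 0% = mean of negative control wells and 100% = mean of positive control wells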
Sa growth 42C: blocks Staphylococcus aureus growth; S. aureus RN4220 growth, OD600, 20 h, 42 °C; stronger effect = lower value; relative growth, % (test concentration not listed); 0.53% of 170,000 active; AID 720641;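 active = relative growth at most 50% at the other temperature and 20+ points below 30 °C, or under 10% at both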
* hit, by the source's call; i = inactive; / = no result given; ! = not confirmed by another sample. Only a selection was taken, and hits are over-represented in it overall.

SMILES	HCMV UL50-53 inh	S aureus helic	Sa growth 42C
COc1cccc(-c2nnc(NC(=O)c3ccc(S(=O)(=O)N4CCCCC4C)cc3)o2)c1 (stereo unspecified)	/	4.0	2.4*
Nc1ccccc1NCCO	/	-22.0	88.2
O=C1CC(C2CCCC=C2N2CCCCC2)C(=O)N1c1ccccc1 (stereo unspecified)	-21.1	9.0	97.2
O=C(Nc1ncc(Cc2cccc(C(F)(F)F)c2)s1)c1sc2ccccc2c1Cl	-18.8	/	/
FC(F)(F)c1cc(NC(=S)NC2CCCCC2)cc(C(F)(F)F)c1	-34.9	/	7.4*
CC(C)c1nnc(SCC(=O)Nc2ccc(Cl)cc2)n1N	-5.6	3.0	92.4
Cc1ccc(CNc2ccc3c(c2)ncn3C2CCCCC2)cc1	/	-7.0	-0.5*
CC(C)NC(=O)n1cc(F)c(=O)[nH]c1=O	-12.0	-4.0	-0.6*
CN(C)CCOc1ccc(/C(=C(/CCCl)c2ccccc2)c2ccccc2)cc1	-27.2	/	7.1*!
N#CC1(C#N)C(c2ccc(F)cc2)C(C(=O)c2ccccc2)C2C=Cc3ccccc3N21 (stereo unspecified)	-26.7	-2.0	83.1
Nc1ccc2c(c1)OC1(O)c3ccccc3C(=O)C21O (stereo unspecified)	-20.3	-1.0	80.7
CCOC(=O)c1c(-c2ccccc2)oc2ccc(OCC)cc12	1.4	10.0	48.0*
CCN1/C(=C/C2=CC(=O)CC(C)(C)C2)Sc2ccccc21	/	-76.0	1.0*
COc1ccc(-n2c(SCC(=O)c3ccc(C)cc3)nc3cc(C(=O)NC(C)C)ccc3c2=O)cc1	-14.9	/	/
CCN(Cc1ccncc1)Cn1c(=S)oc2ccccc21	-3.8	10.0	87.8
S=C(c1ccc(-c2ccc(Cl)cc2)o1)N1CCOCC1	-4.4	32.0	87.5
CC(Oc1ccc(C(C)(C)C)cc1)C(=O)N1CCN(Cc2ccc3c(c2)OCO3)CC1 (stereo unspecified)	23.5	8.0	97.7
CCCCCn1c(CCCNC(=O)C(C)C)nc2ccccc21	-14.6	/	/
CN1CCC(N(C)Cc2cc(=O)oc3cc4c(cc23)CCC4)CC1	-69.7	-2.0	0.3*
Cc1cc(Nc2ccccc2C)nc(C)n1	-11.2	/	/
Cc1cc(C)n(C)c(=O)c1C(=O)O	/	1.0	103.0
COCCN(Cc1nc2ccccc2c(=O)[nH]1)C(=O)c1ccc(S(C)(=O)=O)cc1	-21.4	-6.0	70.9
CCOC(=O)c1ccc(Nc2nc3nonc3nc2NCc2ccco2)cc1	-23.3	20.0	49.8
Cc1ccc(-n2c(-c3cccc(C)c3)nc3c(cnn3-c3ccccc3)c2=O)cc1	6.9	/	93.4
CN(c1ccc(Br)cc1)S(=O)(=O)c1ccc2[nH]c(=O)c(=O)[nH]c2c1	1.8	-3.0	99.0
SMILES	HCMV UL50-53 inh	S aureus helic	Sa growth 42C
CCCn1nc(C(=O)N2CCc3ccccc32)c2ccccc2c1=O	-17.1	-6.0	45.6*
CC1CN(C(=O)Cn2nc(C(=O)O)c3ccccc3c2=O)CC(C)O1 (stereo unspecified)	6.4	-16.0	99.5
Cc1ccc(S(=O)(=O)/N=C2\C=C(Sc3ncn[nH]3)C(=O)c3ccccc32)cc1	45.4	17.0	2.3
C=Cc1c(C)c2cc3[nH]c(cc4nc(cc5nc(cc1[nH]2)C(C)=C5CCC(=O)O)C(CCC(=O)O)=C4C)c(C)c3C=C	85.9*	/	/
COc1ccc(CNc2ccc3cn[nH]c3c2)c(OC)c1C	51.7*	2.0	125.1
CCc1cc2c(=O)n(Cc3ccccc3)c(SCc3c(C)noc3C)nc2s1	-25.8	-8.0	75.3
CC(C)(C)N1COc2ccc3c4c(oc3c2C1)C(=O)c1ccccc1C4=O	31.9	4.0	50.3
O=C(O)c1ccc2c(c1)NC(=O)C1CCCN21 (stereo unspecified)	78.7*	/	/
CC1Sc2ccc(C(=O)Oc3ccccc3C#N)cc2NC1=O (stereo unspecified)	-6.0	-2.0	98.0
NC(=O)Cn1c(COC(=O)Cc2coc3ccc4ccccc4c23)nc2ccccc2c1=O	-9.8	-16.0	100.3
O=C(CCc1nc2sc3c(c2c(=O)[nH]1)CCCCC3)NCCN1CCOCC1	-28.1	/	/
O=C(O)c1ccc2c(c1)C1C=CCC1C(c1cccc3ccccc13)N2 (stereo unspecified)	35.4*	/	/
O=C(NCCc1ccc(Cl)cc1)c1cnn(-c2ccc(Cl)cc2)c1C(F)(F)F	-24.4	/	79.5
CC(=O)NC1=CC(=O)c2nonc2C1=O	85.9*	19.0	-0.7*
C=CC[n+]1ccc(/C=C/c2ccccc2O)c2ccccc21	/	42.0*	34.1
Nc1c(Nc2ccc(C(=O)O)cc2)c2ccccc2oc1=O	-26.3	18.0	90.2
CCNC(=O)/C(C#N)=C/C1=Cc2ccccc2OC1	-77.5	-245.0	86.9
NC(=O)Cn1cc(F)c(=O)[nH]c1=O	4.2	15.0	90.0
CCOC1(O)C(=O)c2ccccc2C(=O)C1(O)OCC (stereo unspecified)	97.2*	8.0	80.3
Cc1ccc2oc(=O)c3cc(C(=O)NCCCN4CCN(C)CC4)sc3c2c1	-67.6	-6.0	106.7
Cc1[nH]n2c(=O)cc(-c3ccc(Cl)cc3)nc2c1-c1ccccc1	-28.4	/	-0.5*
Cc1ccc(OCC(=O)NCc2ccco2)c(C(C)(C)C)c1	1.3	-7.0	87.2
CC(C)Cn1c(SCC(=O)c2ccc3c(c2)NC(=O)CO3)nc2ccccc2c1=O	11.8	-4.0	95.3
CN(C)C1(CNC(=O)COc2ccccc2)CCCCC1	-7.0	/	/
Cc1cc(Nc2cc(F)ccc2C)nc(-n2nc(C)cc2C)n1	/	/	3.1*
SMILES	HCMV UL50-53 inh	S aureus helic	Sa growth 42C
CCCSc1nc2c(cnn2CCO)c(=O)[nH]1	-1.9	/	/
Cc1cccc(NC(=O)CCCc2nc(-c3cc4ccc(C)cc4[nH]c3=O)no2)c1	-9.9	/	/
Cc1ccc(NC(=O)c2cccc(S(C)(=O)=O)c2)cc1	12.3	-13.0	99.4
C[C@H](NC(=O)c1cccc(C(F)(F)F)c1)c1nc2ccccc2[nH]1	-11.6	11.0	85.8
CS(=O)(=O)c1ccc(C(=O)N2CCN(c3ccccc3)CC2)cc1	1.1	8.0	107.2
O=c1oc2c(Cl)cc(Cl)cc2cc1-c1nnc(-c2ccc([N+](=O)[O-])cc2)o1	-13.0	/	/
CC1=CC(=O)c2ccccc2C1=O	-97.6	/	17.4
COc1ccc(-c2nnc(NC(=O)c3ccc(S(=O)(=O)N4CCCCC4)cc3)o2)cc1	1.6	1.0	19.9
C=CCN(CC=C)S(=O)(=O)c1ccc(C(=O)Nc2nnc(-c3ccc(OC)cc3OC)o2)cc1	2.7	8.0	94.4
CCOC(=O)c1cc(S(=O)(=O)N2CCN(c3ncccn3)CC2)[nH]n1	-3.7	/	/
CCc1cc(-c2[nH]ncc2-c2ccc(Br)cc2)c(O)cc1O	-25.8	-17.0	/
COc1cccc(CN(C)C(=O)C2CC(=O)N(c3ccc(C)cc3)C2)c1OC (stereo unspecified)	-10.6	4.0	98.3
Cn1c(C2CC(=O)N(CC3CC3)C2)nc2ccccc21 (stereo unspecified)	-22.6	/	/
Cc1ccc(N2CC(C(=O)Nc3cc(-n4cnnn4)ccc3Cl)CC2=O)cc1 (stereo unspecified)	-35.5	/	/
O=C(CC(Sc1ccc(Br)cc1)C(=O)O)c1ccc(Cl)cc1 (stereo unspecified)	-12.4	12.0	2.0*
